EBI2 block – EBI2 receptor antagonists, beta-arrestin recruitment, primary screen, cell-based, luminescence, 7a,25-OHC stimulation, uHTS. 7a,25-OHC stimulated. inhibition, % at 5 µM. 360,000 tested, 0.81% active; in the data active means inhibition above about 38%;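 further: enzyme fragment complementation signal reports receptor beta-arrestin coupling in cells; 0% = agonist plus DMSO wells and 100% = wells without agonist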
Target sequence (P32249 whole entry, looked up, the tested form may be a part): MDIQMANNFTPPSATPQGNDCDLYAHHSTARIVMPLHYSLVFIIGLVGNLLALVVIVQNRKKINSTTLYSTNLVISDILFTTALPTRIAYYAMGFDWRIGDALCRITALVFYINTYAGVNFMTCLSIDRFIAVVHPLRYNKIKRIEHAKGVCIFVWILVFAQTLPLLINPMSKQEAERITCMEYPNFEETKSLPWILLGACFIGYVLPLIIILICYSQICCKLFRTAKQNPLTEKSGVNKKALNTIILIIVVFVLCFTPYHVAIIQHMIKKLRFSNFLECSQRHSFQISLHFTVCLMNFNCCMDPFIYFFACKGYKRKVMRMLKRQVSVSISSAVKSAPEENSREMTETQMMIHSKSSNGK
AHR activator – AHR activators, primary screen, cell-based, luminescence, luciferase reporter, human; AID 2796, 2010; Aryl hydrocarbon receptor (Homo sapiens), P35869; activation, % at 5 µM; AHR-responsive luciferase reporter cells; 320,000 tested, 2.5% active; in the data active means activation above about 47%;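 further: 0% = vehicle wells and 100% = reference agonist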
SENP7 inh – SENP7 protease inhibitors, primary screen, biochemical, luminescence, uHTS; Sentrin-specific protease 7 (Homo sapiens), Q9BQF6; recombinant SENP7, Z-RLRGG-aminoluciferin luminescence, 40 min; inhibition, % at 5 µM; 330,000 tested, 1.5% active;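 active means inhibition above about 50% at the single test dose, limit read from the data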;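 further: plate controls were DMSO with enzyme for no effect and no enzyme buffer wells for full effect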
SENP6 block – SENP6 protease inhibitors, primary screen, biochemical, luminescence, uHTS. Sentrin-specific protease 6 (Homo sapiens), Q9GZR1. Recombinant SENP6 catalytic domain, aminoluciferin luminescence. inhibition, % at 10 µM. 330,000 tested, 1.8% active. AID 2599, 2010;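 active means inhibition above about 50% at the single tested dose, limit read from the data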;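 further: plate controls were DMSO wells with enzyme for no effect and DMSO wells lacking enzyme for full effect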
SENP8 block-1 – human SENP8 protease inhibitors, primary screen, biochemical, fluorescence, Nedd8 protein substrate, uHTS; Sentrin-specific protease 8 (Homo sapiens), Q96LD8; recombinant SENP8; inhibition, % at 20 µM; 360,000 tested, 0.64% active; in the data active means inhibition mostly above about 40%, no sharp cut-off; inactive means mostly below about 27%
SENP8 block-2 – SENP8 protease inhibitors, primary screen, biochemical, luminescence | 330,000 tested, 1.2% active | Sentrin-specific protease 8 (Homo sapiens), Q96LD8 | purified SENP8, Z-RLRGG-aminoluciferin cleavage | inhibition, % at 10 µM; in the data active means inhibition above about 50%
SENP8 conf – SENP8 protease inhibitors, retest, confirmation, biochemical, luminescence, single concentration. shares compounds with SENP7 inh. Recombinant SENP8, Z-RLRGG-aminoluciferin luminescence, 60 min. inhibition, % at 12.5 µM. 6,200 tested, 40% active;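 active means mean inhibition across replicates above about 50%, limit read from the data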
SENP6 conf – SENP6 protease inhibitors, confirmation, biochemical, luminescence, single concentration; shares compounds with SENP7 inh; recombinant SENP6, Z-RLRGG-aminoluciferin luminescence; inhibition, % at 12.5 µM; 6,200 tested, 58% active; AID 488915, 2010
SENP7 conf – SENP7 protease inhibitors, retest, confirmation, biochemical, luminescence, single concentration. inhibition, % at 12.5 µM. shares compounds with SENP7 inh. recombinant SENP7, Z-RLRGG-aminoluciferin luminescence, 40 min. 6,200 tested, 69% active
Casp3 SENP sel – caspase-3 protease inhibitors, confirmation, selectivity assay for SENP inhibitor project, biochemical, single concentration; AID 488918, 2010; inhibition, % at 12.5 µM; shares compounds with SENP7 inh; purified caspase-3, Z-DEVD-aminoluciferin luminescence, 60 min; 6,200 tested, 60% active;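 active means mean inhibition above about 50%, limit read from the data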;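 further: plate controls were enzyme with DMSO for no effect and wells without caspase-3 for full effect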
SENP luc ctr – counter-screen for SENP inhibitors: luminescence interference. shares compounds with SENP7 inh. Pre-incubated SENP8/Z-RLRGG-aminoluciferin, luciferase luminescence interference. inhibition, % at 12.5 µM. 6,200 tested, 39% active;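 active means mean inhibition above about 50% when retested at one dose, limit read from the data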;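 further: plate controls were DMSO wells with completed reaction for no effect and substrate without enzyme for full effect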
Starred values were filed as active, the others as inactive; · = no result shown. The list is not random: actives were taken first. Their share in the collection is about 5%.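 How the source made its calls, unless noted: active means mean inhibition above about 50% in the one-dose retest (limit read from the data); inactive means the rest.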

SMILES | EBI2 block | AHR activator | SENP7 inh | SENP6 block | SENP8 block-1 | SENP8 block-2 | SENP8 conf | SENP6 conf | SENP7 conf | Casp3 SENP sel | SENP luc ctr
CCCCCC(=O)Nc1ccc2oc(-c3cncc(Br)c3)nc2c1 | 2 | 3 | 101* | -14 | -284 | -2 | 3 | 1 | -1 | 10 | 0
COCCNc1oc(/C=C/c2ccccc2)nc1C#N | 11 | 47 | 7 | -15 | -434 | -9 | · | · | · | · | ·
CNc1nc(N2CCc3ccccc32)ncc1F | 7 | -1 | 5 | 86* | -8 | 79* | 85* | 86* | 98* | 83* | 87*
COCCNC(=O)C1(C(F)(F)F)CC(CCCO)CCCO1 (configuration not stated) | -6 | 4 | 2 | -6 | 17 | -6 | · | · | · | · | ·
Cc1ccc(S(=O)(=O)Nc2ccnc(-c3cccnc3)n2)cc1 | -10 | -3 | -1 | 16 | 6 | 3 | · | · | · | · | ·
CC(CC(=O)c1ccccc1)=NCCCN=C(C)CC(=O)c1ccccc1 | -11 | · | · | · | -21 | · | · | · | · | · | ·
CCOC(=O)c1sc(NC(=O)c2ccc3nc[nH]c3c2)nc1C | 4 | -6 | 75* | 81* | -84 | 73* | 12 | 72* | 36 | 26 | 5
Oc1ccc(/C=C/c2ccnc3ccccc23)cc1 | -6 | 6 | 8 | 61* | -293 | 40 | 26 | 25 | 74* | 28 | -3
Cc1ccnc(Nc2nc3ccccc3o2)n1 | 2 | 23 | 73* | 77* | 12 | 67* | -26 | 54* | 88* | 90* | 50
O=C(CNC(=O)c1ccccc1F)c1ccccc1 | -11 | -1 | 51* | 54* | 11 | 27 | 44 | 43 | 81* | 79* | 53*
Oc1ccc(C2C(c3ccccc3)=NN=C(c3ccccc3F)N2O)c(O)c1 (configuration not stated) | -3 | 8 | 5 | -5 | 8 | -1 | · | · | · | · | ·
O=C(NC(=S)Nc1ccc2c(c1)OCCO2)c1ccccc1 | 14 | -1 | 25 | 76* | 12 | 49 | 59* | 61* | 88* | 54* | 59*
Cc1cc(C)c2c(c1)-c1c(ssc1=S)C(C)(C)N2C(=O)CSc1nncn1C | 14 | -5 | 14 | -14 | 25 | -8 | · | · | · | · | ·
COc1ccc(C)c2sc(=NC(=O)C(C)C)n(C)c12 | 11 | 9 | 5 | -6 | -46 | -6 | · | · | · | · | ·
C=C(C)C(=O)Nc1cccc(C2=NOC3(C2)C[C@H](C(N)=O)N(C(=O)c2ccccc2C(=O)c2ccccc2)C3)c1 (some centres not stated) | 7 | 0 | 4 | -11 | 4 | 7 | · | · | · | · | ·
CC(=O)Nc1ccc(NC(=O)CSc2nnc(NC(=O)c3ccc(Br)o3)s2)cc1 | -14 | 0 | 48 | 87* | -86 | 70* | 17 | 14 | 14 | 49 | 2
Cc1[nH]n(-c2cccc([N+](=O)[O-])c2)c(=O)c1-c1ccccc1 | 19 | 7 | 3 | -5 | 16 | -6 | · | · | · | · | ·
CC(=O)Nc1ccc(NC2=C(Cl)C(=O)c3ccccc3C2=O)cc1 | · | · | 10 | 12 | · | 24 | · | · | · | · | ·
CC(=Nc1cccc(C)c1)c1sc2ccccc2c1O | 13 | 45 | 38 | 63* | -73 | 44 | 73* | 74* | 88* | 48 | 32
S=C(Nc1cccc(Cl)c1)NC1CCCCC1 | -17 | -1 | -3 | -19 | 27 | -16 | · | · | · | · | ·
CC(C)NC(=O)OC1CC2CC1[C@H]1CCCCN1C2=O (some centres not stated) | -2 | · | · | · | 9 | · | · | · | · | · | ·
O=[N+]([O-])c1cccc(-c2noc(-c3ccco3)n2)c1 | -7 | 8 | 54* | 68* | 16 | 45 | 9 | 8 | 29 | 25 | 9
CCC(C(=O)NC1CC(C)(C)NC(C)(C)C1)c1ccccc1 (configuration not stated) | -6 | -1 | -6 | -2 | 8 | -9 | · | · | · | · | ·
